{
  "source": "PubChem BioAssay (NCI)",
  "note": "Where “and” joins values, the source holds several entries; their conditions need not be identical. Identical values can stand only once. About 83,000 compounds went through this panel and 20% of them were active in at least one assay; those are over-represented in the sample as a whole.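 How to read the values: 0–100, growth inhibition (40 = 60% inhibited); 0, no net growth; -100 to 0, cell death (-40 = 40% of starting cells died; -100 = all dead).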 Calls of active or inactive are those of the source. Rule for the calls: active = growth percent below 10; inactive = the rest.",
  "data": [
    {"test_system": "UACC-62 melanoma", "experiment": "NCI-60 one-dose screen, 48 h (100 = growth as untreated, 0 = no growth, -100 = all killed)", "conditions": "10 µM unless noted", "values": [
      {"smiles": "CCCCCCCCCC(=O)CC(=O)c1c(O)cc(O)cc1O", "growth": "-97.6% [75 µM] (active) and -88.4% [75 µM] (active)"},
      {"smiles": "N#Cc1n[nH]n(-c2ccccc2)c1=O", "growth": "91.7% [100 µM] (inactive) and 100% [100 µM] (inactive)"},
      {"smiles": "COC(=O)C1CCC(=O)N1CN(C(C)=O)c1cccc(O)c1", "note": "(centres undefined)", "growth": "74.6% [100 µM] (inactive) and 102% [100 µM] (inactive)"},
      {"smiles": "N/N=C(\\C(=O)Nc1ccc([N+](=O)[O-])cc1)C(C1=Nc2cc([N+](=O)[O-])ccc2NC1)[N+](=O)[O-]", "note": "(centres undefined)", "growth": "42.3% [100 µM] (inactive) and 14.7% [100 µM] (inactive)"},
      {"smiles": "CC(C)=CCc1cc(C2COc3cc4c(c(O)c3C2=O)C=CC(C)(C)O4)c(O)cc1O", "note": "(centres undefined)", "growth": "-86.8% [100 µM] (active) and -97.1% [100 µM] (active)"},
      {"smiles": "COc1ccc(C2c3cc4c(c(OC)c3CC3OCC(=O)C32)OCO4)cc1OC", "note": "(centres undefined)", "growth": "26% [100 µM] (inactive) and 3.65% [100 µM] (active)"},
      {"smiles": "O=C1NC(N/N=C\\c2ccccc2)=N/C1=C/c1ccc(Cl)cc1", "growth": "-9.96% [100 µM] (active) and 107% [100 µM] (inactive)"},
      {"smiles": "C=C1C(=O)O[C@@H]2C[C@@]3(C)CC(=O)C=C(C)[C@@H]3C[C@H]12", "growth": "-95.6% [100 µM] (active) and -86.6% [100 µM] (active)"},
      {"smiles": "Cc1cc(N(CCC#N)CCC#N)ccc1/C=N/NC(=O)c1cc(Cl)ccc1O", "growth": "46.2% [100 µM] (inactive) and 8.92% [100 µM] (active)"},
      {"smiles": "COC(=O)C(C(=O)C(=O)NC1Nc2ccc(C)cc2S1)c1nc2ccc(Cl)cc2[nH]c1=O", "note": "(centres undefined)", "growth": "77.4% [100 µM] (inactive) and 58.3% [100 µM] (inactive)"},
      {"smiles": "O=C(O)c1n[nH]nc1Cl", "growth": "43.6% [100 µM] (inactive) and 103% [100 µM] (inactive)"},
      {"smiles": "CC1CC(=O)N(N(C)C)C2(C#N)C(=O)N=C(N)C12C#N", "note": "(centres undefined)", "growth": "-84.2% [100 µM] (active) and -92.9% [100 µM] (active)"},
      {"smiles": "COC(=O)C1=CO[C@@H](OC2OC(CO)C(O)C(O)C2O)[C@H]2[C@@H](C)[C@@H](O)[C@@H](O)[C@@H]12", "note": "(some centres undefined)", "growth": "89.9% [100 µM] (inactive) and 99.1% [100 µM] (inactive)"},
      {"smiles": "Cc1ccc(/C=N/Nc2cnccn2)s1", "growth": "58.8% [100 µM] (inactive) and 98.5% [100 µM] (inactive)"},
      {"smiles": "N#C/C=C1\\C=CC(O)C(O)C1OC1OC(CO)C(O)C(O)C1O", "note": "(centres undefined)", "growth": "95% [100 µM] (inactive) and 88.4% [100 µM] (inactive)"},
      {"smiles": "COc1c(OC)c(OC)c2c(c1OC)c(=O)c1ccccc1n2C", "growth": "38.1% [100 µM] (inactive) and -44.4% [100 µM] (active)"},
      {"smiles": "COC(=O)C(=O)C(C(=O)C(=O)Nc1nc2ccc(C)cc2s1)c1nc2ccc([N+](=O)[O-])cc2[nH]c1=O", "note": "(centres undefined)", "growth": "61.1% [100 µM] (inactive) and 52.2% [100 µM] (inactive)"},
      {"smiles": "Cc1ccc(F)cc1NC(=O)O/N=C(\\Cl)C(C)C", "growth": "82.6% [100 µM] (inactive) and 60.7% [100 µM] (inactive)"},
      {"smiles": "COc1cc2c3cc1Oc1c(OC)c(OC)cc4c1C(Cc1ccc(O)c(c1)-c1cc(ccc1OC)CC3N(C)CC2)N(C)CC4", "note": "(centres undefined)", "growth": "-88% [100 µM] (active) and -95.6% [100 µM] (active)"},
      {"smiles": "CCCCCCSC[C@H](OC(C)=O)[C@@H](OC(C)=O)[C@@H](OC(C)=O)[C@@H](COC(C)=O)OC(C)=O", "growth": "51.3% [100 µM] (inactive) and 71.8% [100 µM] (inactive)"},
      {"smiles": "CC1CC2(OC2C)C(=O)OC2CCN(C)C/C=C(/COC(=O)C1(C)O)C2=O", "note": "(centres undefined)", "growth": "89.6% [100 µM] (inactive) and 94.3% [100 µM] (inactive)"},
      {"smiles": "CCCCCCCCCCCCC/C=C/[C@H]1[C@@H](C(=O)OC)N1S(=O)c1ccc(C)cc1", "note": "(some centres undefined)", "growth": "64.8% [100 µM] (inactive) and 3.51% [100 µM] (active)"},
      {"smiles": "CO/C(N)=C(\\C#N)N=Cc1ccc2ccccc2c1", "growth": "-20.4% [100 µM] (active) and 1.77% [100 µM] (active)"},
      {"smiles": "Cc1ccc(NC(=O)/C(Cc2cc(=O)oc3cc(O)ccc23)=N\\NC(C)(C)C)cc1C", "growth": "87.9% [100 µM] (inactive) and 92.2% [100 µM] (inactive)"}
    ]}
  ]
}
